Screening results from PubChem.
Hits are enriched below; roughly 1.6% of the tested compounds scored in any of these assays.
GC-A act = GC-A (human) enzyme activation; P16066; HEK293 GC-A cells, cGMP TR-FRET, EC30 ANP; 0% at EC30 ANP, 100% saturating ANP; activation, % at 10 µM; 370,000 tested, 0.14% active; AID 1671463; in the data active = activation above about 40%
Target sequence (P16066 whole entry, looked up): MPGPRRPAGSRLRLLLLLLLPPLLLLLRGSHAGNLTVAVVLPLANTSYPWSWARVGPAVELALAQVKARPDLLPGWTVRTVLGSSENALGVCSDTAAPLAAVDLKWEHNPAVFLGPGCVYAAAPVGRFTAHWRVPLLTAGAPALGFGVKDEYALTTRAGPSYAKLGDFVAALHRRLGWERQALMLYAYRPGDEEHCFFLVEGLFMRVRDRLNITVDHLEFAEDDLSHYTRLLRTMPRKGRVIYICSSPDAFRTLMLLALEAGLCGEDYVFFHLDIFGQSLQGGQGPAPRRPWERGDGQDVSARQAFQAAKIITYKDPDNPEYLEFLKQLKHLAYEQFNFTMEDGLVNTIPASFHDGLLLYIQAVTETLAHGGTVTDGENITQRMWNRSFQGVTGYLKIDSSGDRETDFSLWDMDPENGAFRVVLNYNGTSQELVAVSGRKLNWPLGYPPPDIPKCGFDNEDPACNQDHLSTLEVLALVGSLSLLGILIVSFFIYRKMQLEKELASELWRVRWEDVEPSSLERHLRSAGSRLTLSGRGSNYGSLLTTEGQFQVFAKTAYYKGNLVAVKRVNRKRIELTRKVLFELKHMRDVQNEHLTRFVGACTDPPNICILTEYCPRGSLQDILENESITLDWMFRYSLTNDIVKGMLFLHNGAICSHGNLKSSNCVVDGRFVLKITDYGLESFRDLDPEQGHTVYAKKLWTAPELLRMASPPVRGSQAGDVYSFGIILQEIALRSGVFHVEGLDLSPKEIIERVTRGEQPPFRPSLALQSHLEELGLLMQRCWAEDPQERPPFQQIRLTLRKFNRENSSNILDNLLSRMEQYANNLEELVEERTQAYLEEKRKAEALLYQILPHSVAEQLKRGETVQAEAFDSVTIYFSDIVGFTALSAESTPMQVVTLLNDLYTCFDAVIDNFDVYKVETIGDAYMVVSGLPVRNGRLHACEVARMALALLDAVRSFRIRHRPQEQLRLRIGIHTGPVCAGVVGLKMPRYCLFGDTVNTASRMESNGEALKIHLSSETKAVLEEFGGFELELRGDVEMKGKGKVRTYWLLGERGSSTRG
GC-B act = GC-B (human) receptor activation. activation, % at 10 µM. 370,000 tested, 0.11% active. AID 1920062. HEK293-GC-B cells, CNP EC30, cGMP TR-FRET; 0% at EC30 CNP, 100% saturating CNP;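 active = activation at 10 µM reaching about 35% in either raw or pattern-adjusted values, limit read from the data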
PG9 binder = PG9 antibody binding by small molecule | AID 624416 | inhibition, % at 6.7 µM | TR-FRET gp120-PG9 antibody binding | 360,000 tested, 0.43% active; in the data active = inhibition above about 8.5%
V-ATPase pH = yeast V-ATPase proton transport regulation by pHLuorin | 350,000 tested, 0.37% active | S. cerevisiae, pHLuorin cytosolic pH fluorescence | response, % at 10 µM; in the data active = response mostly above about 7.3%, no sharp cut-off; inactive = mostly below about 5.4%; also: actives read high
Rev-erbA mod = modulators of human Rev-erb alpha DNA binding; Rev-erbα–FITC-DNA binding, fluorescence polarization, 90 min; 370,000 tested, 0.79% active; P20393; activity, % at 10 µM;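 active = activity above about 14%, limit read from the data; passing the limit was not always enough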
NR1D1 mod conf = confirmation of modulators of human Rev-erb alpha DNA binding | shares compounds with Rev-erbA mod | activation, % at 25 µM | 3,000 tested, 61% active | Rev-erb alpha FITC-DNA binding, fluorescence polarization, 90 min;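 active = activation at or above a set limit, or at least 3 SD above the negative control mean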
RORg counter = affects RORgamma DNA binding in a Rev-erb alpha counter-screen | shares compounds with Rev-erbA mod | purified RORgamma protein-FITC-DNA binding, fluorescence polarization | IC50, µM | 910 tested, 8% active | AID 1259320;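 active = Compounds whose fitted half-maximal concentration for disrupting protein-DNA binding is below 10 micromolar; the record names Rev-erb in its text, so the target is in doubt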
Numbers stand for hits; . = inactive; / = no result given; ! = not confirmed by another sample.

SMILES	GC-A act	GC-B act	PG9 binder	V-ATPase pH	Rev-erbA mod	NR1D1 mod conf	others
O=C(O)CSc1c2ccccc2cc2ccccc12	.	.	.	.	41.1	37.5	RORg counter=.
CCCc1cc(=O)oc2cc(C)cc(OCC(=O)Nc3ccc(S(N)(=O)=O)cc3)c12	.	.	.	.	135.2	150.8	RORg counter=.
CN(C)c1ccc(/C=c2\sc3n(c2=O)CCCN=3)cc1	.	.	.	.	26.7	.
O=C(CSc1nc2ccccc2c(=O)n1Cc1ccco1)NCc1ccccc1	.	.	.	.	.	/
Cc1ccc(C(=O)Oc2ccc(-c3nccc(-c4ccccn4)n3)cc2)cc1	.	.	.	.	19.6	.
Cc1ccc(Nc2c(-c3ccccn3)nc3ccc(C)cn23)cc1	.	.	.	.	.	/
Cc1ccc(NC(=O)c2sc(Cl)nc2-c2ccccc2)cc1C	.	.	.	.	53.1	37.8	RORg counter=.
CCOC(=O)/C(C#N)=C/C=C1\C=Cc2ccccc2N1CC	.	.	.	.	73.6	56.0	RORg counter=7.42
Brc1ccc(-c2nc3ccc(Br)cn3c2Cc2ccccc2)cc1	.	.	.	/	26.0	15.7
CN[C@H]1C[C@H]2c3[nH]c4cccc(-c5ccccc5)c4c3CCN2C[C@H]1[C@H](C)O	.	.	/	/	.	/
Cc1ccc(CSc2nnc(-c3cc(-c4ccc(C)cc4)n[nH]3)n2N)cc1	.	.	/	/	.	/
O=c1cc(-c2ccccc2Cl)oc2c(NS(=O)(=O)c3cccs3)ccc(O)c12	.	.	.	.	26.9	33.4	RORg counter=.
N#Cc1cc2cc3c(cc2nc1SCC(=O)OC1CCCCC1)OCO3	.	.	.	.	78.7	38.2
CCOC(=O)c1c(NC(=S)Nc2ccc(OC)cc2)sc2c1CCC2	.	.	.	.	47.1	37.0	RORg counter=.
CCC(C)(C)n1nnnc1CN1CCN(c2nc3cc(OC)ccc3cc2C#N)CC1	.	.	.	.	56.3	.
COc1ccc(NC(=O)c2sc3nc(N4CCCC4)c4c(c3c2N)CC(C)(C)OC4)c(OC)c1	.	.	.	.	53.3	29.8	RORg counter=.
COc1ccc(Cn2c(-c3ccc(C)cc3)nc3c(c(=O)c4ccccc4n3C)c2=O)cc1	.	.	.	.	26.6	.
O=C(Nc1nnc(-c2ccc3c(c2)OCCO3)o1)c1ccc(Cc2ccccc2)cc1	.	.	.	.	30.9	.
CSc1nnc(N2C(=O)C(O)=C(C(=O)c3ccco3)C2c2cccc(Cl)c2)s1 (stereo unspecified)	.	.	.	.	30.6	29.3	RORg counter=.
O=S(=O)(c1ccccc1)c1nnn2c1nc(NC1CCN(Cc3ccccc3)CC1)c1ccccc12	.	.	.	.	47.5	.
CNC(=O)/C(C#N)=C/c1cn(CC(=O)OC)c2ccccc12	.	.	.	.	.	/
O=C(Nc1cccc(O)c1)c1cc(-c2cccs2)on1	.	.	.	.	.	/
C[C@H]1[C@@H](NC(=O)c2ccc(Cl)cc2)CC[C@@]23CCCN2C(=O)CCC[C@@H]13	.	.	/	/	.	/
CCCC(=O)OC12CCCN(C1)/C(=C/c1cccc(Cl)c1)C2 (stereo unspecified)	.	.	/	/	.	/
O=C(Nc1ccc(Cl)c(Cl)c1)C1CCN(c2nnc(-n3cccc3)s2)CC1	.	.	/	/	.	/
SMILES	GC-A act	GC-B act	PG9 binder	V-ATPase pH	Rev-erbA mod	NR1D1 mod conf	others
COC(=O)Cn1c(C)c(/C=C/c2cc[n+](C)cc2)c2ccccc21	.	.	.	.	154.1	113.7	RORg counter=.
CCOC(=O)[C@]12CCCC3=C1N(CCC3)C(=O)[C@@H](CC(=O)N1CCCC1)C2	.	.	/	/	.	/
COc1ccc(-c2ccc3c(c2)c(Sc2ccccc2)c(-c2ccccc2)n3C)cn1	.	.	.	/	.	/
CC(=O)c1cc(NC(=O)c2cccc(C(F)(F)F)c2)c(=O)oc1/C=C/N(C)C	.	.	.	.	20.1	.
O=C(c1cc(Cl)cc(Cl)c1)N1CC[C@H]2[C@H](CCCN2Cc2cc(F)cc(F)c2)C1	.	.	/	/	.	/
Fc1ccc(-c2nc3c(Cl)cc(C(F)(F)F)cn3c2Cl)cc1	.	.	.	.	34.9	19.4
COc1ccc(C(=O)N(C)[C@H]2C[C@H]3c4[nH]c5cccc(-c6ccccc6)c5c4CCN3C[C@H]2[C@H](C)O)cc1	.	.	/	/	.	/
COC(=O)[C@@H]1CC(=O)O[C@H](C)C/C=C/C=C/[C@H](O)[C@H](C)C[C@H](CC=O)[C@H](OC2O[C@H](C)[C@@H](OC3C[C@@](C)(O)[C@@H](OC(=O)CC(C)C)[C@H](C)O3)[C@H](N(C)C)[C@H]2O)[C@H]1OC (stereo partly specified)	/	/	/	/	.	/
COC(=O)CCC(=O)c1oc2ccc(Cl)cc2c1NC(=O)CCCN1C(=O)c2ccccc2C1=O	.	.	.	.	41.4	27.7
COC(=O)c1cc2ccsc2n1CC(=O)N1CCCc2ccccc21	.	.	.	.	.	/
Nc1ncn([C@@H]2O[C@H](CO)[C@H](O)C2O)c(=O)n1 (stereo partly specified)	/	/	/	/	.	/
COc1ccccc1Cn1nnc2c(=O)[nH]c(C3CCN(C(=O)c4ccc(F)cc4)CC3)nc21	.	.	.	.	.	/
CCOC(=O)[C@]12CCCC=C1N(Cc1ccc(OC)cc1)C(=O)[C@@H]2CC(=O)NCCc1ccccc1OC	.	.	/	/	.	/
CC(=O)NCCNc1nc2c(-c3cccc(C)c3)nnn2c2ccccc12	.	.	.	.	.	/
Cn1c(N)c(C(=O)CSc2nn(-c3ccccc3)c(=S)s2)c(=O)n(C)c1=O	.	.	.	.	.	/
CCOC(=O)[C@]12CCCCC/C=C\1N(Cc1ccc(OC)cc1)C(=O)[C@H]2CC(=O)N1CCSCC1	.	.	/	/	.	/
CCc1nnc(NS(=O)(=O)c2ccc(NS(=O)(=O)c3ccccc3[N+](=O)[O-])cc2)s1	.	.	.	.	.	/
O[C@@H]1[C@@H](O)[C@H](n2c3ccc(Cl)cc3c3ccc4c5cc(Cl)ccc5[nH]c4c32)OC[C@H]1O	.	.	/	/	.	/
Cc1ccc(-c2nc3c(c(=O)c4ccccc4n3C)c(=O)n2-c2ccc(F)cc2)cc1	.	.	.	.	69.2	43.2	RORg counter=2.66
Cc1ccc(-n2nnnc2SCC(=O)NC2CCS(=O)(=O)C2)c(C)c1 (stereo unspecified)	.	.	.	.	.	/
Cc1noc(C)c1C(=O)Nc1nc(-c2cc(F)ccc2F)cs1	.	.	.	.	.	/
O=C(OC1CCOC1=O)c1ccc(CO)cc1 (stereo unspecified)	.	.	.	.	.	/
COc1ccc(Cn2c(-c3ccccc3C)nc3c(c(=O)c4ccccc4n3C)c2=O)cc1	.	.	.	.	44.6	.
COc1ccc(-c2ccc3sc4ccccc4c(=O)c3c2)cn1	.	.	.	.	58.0	61.1	RORg counter=.
COC(=O)C[C@H]1CC[C@@H]2[C@@H](COc3ccc(NS(=O)(=O)c4ccccc4Cl)cc3C(=O)N2C)O1	.	.	/	/	.	/
CCOCCCNc1nc2c(-c3ccccc3)nnn2c2ccccc12	.	.	.	.	26.5	.
